Results published in PubChem BioAssay AID1159580 (chemical genetic matrix, 2015).
Where “and” joins values, the source holds several entries; their conditions need not be identical. Equal values may be shown once. The campaign covered roughly 5,500 compounds. About 2,000 (36%) were called active. Not shown: some 18% with an inconclusive outcome. No stated cut-off is given here; in the data, active means normalized growth mostly below about 0.91 (no sharp cut-off); inconclusive means no clear call, values can overlap the other calls; inactive means mostly above about 0.92. The list shows a part of the results.

Experiment: chemical genetic growth profiling, strain panel (AID 1159580);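 further: tested at 20 µM; growth read once vehicle control cultures reached saturation at 30 °C; 1 = growth at the plate median or of vehicle wells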
Details: S. cerevisiae deletion strains, growth OD

Measured: normalized growth

COC1=C[C@@H]2[C@@H]3Cc4ccc(OC)c(O)c4[C@]2(CCN3C)CC1=O
inactive: locus YAL013W, strain DEP1, stronger effect = lower value 0.985 | locus YAL021C, strain ccr4, stronger effect = lower value 1.01 | locus YAL026C, strain drs2, stronger effect = lower value 1 | locus YAL030W, strain snc1, stronger effect = lower value 1 | locus YBL061C, strain skt5, stronger effect = lower value 1.01 | locus YBR009C, strain hhf1, stronger effect = lower value 1 | locus YBR021W, strain FUR4, stronger effect = lower value 1.04 | locus YBR023C, strain chs3, stronger effect = lower value 1 | locus YBR171W, strain sec66, stronger effect = lower value 0.983 | locus YBR229C, strain ROT2, stronger effect = lower value 0.961 | locus YBR231C, strain swc5, stronger effect = lower value 0.995 | locus YBR279W, strain paf1, stronger effect = lower value 0.991 | locus YCL011C, strain gbp2, stronger effect = lower value 1 | locus YCL016C, strain dcc1, stronger effect = lower value 0.977 | locus YCL029C, strain bik1, stronger effect = lower value 0.967 | locus YCL069W, strain vba3, stronger effect = lower value 1.01 | locus YCR088W, strain abp1, stronger effect = lower value 0.987 | locus YDL005C, strain med2, stronger effect = lower value 0.997 | locus YDL035C, strain GPR1, stronger effect = lower value 1 | locus YDL040C, strain nat1, stronger effect = lower value 1 | locus YDL074C, strain BRE1, stronger effect = lower value 0.952 | locus YDL101C, strain DUN1, stronger effect = lower value 0.972 | locus YDL134C, strain PPH21, stronger effect = lower value 0.981 | locus YDL185W, strain tfp1, stronger effect = lower value 0.929 | locus YDL192W, strain arf1, stronger effect = lower value 0.987 | locus YDR001C, strain nth1, stronger effect = lower value 1 | locus YDR069C, strain doa4, stronger effect = lower value 0.979 | locus YDR101C, strain arx1, stronger effect = lower value 1 | locus YDR137W, strain rgp1, stronger effect = lower value 0.972 | locus YDR150W, strain NUM1, stronger effect = lower value 0.971 | locus YDR159W, strain sac3, stronger effect = lower value 0.967 | locus YDR162C, strain NBP2, stronger effect = lower value 0.969 | locus YDR195W, strain ref2 0.967 | locus YDR297W, strain sur2, stronger effect = lower value 1 | locus YDR318W, strain mcm21, stronger effect = lower value 0.995 | locus YDR334W, strain swr1, stronger effect = lower value 0.984 | locus YDR335W, strain msn5, stronger effect = lower value 0.986 | locus YDR388W, stronger effect = lower value 0.984 | locus YDR392W, strain spt3, stronger effect = lower value 0.988 | locus YDR502C, strain sam2, stronger effect = lower value 0.986 | locus YEL003W, strain gim4, stronger effect = lower value 1 | locus YEL037C, strain rad23, stronger effect = lower value 0.999 | locus YEL061C, strain CIN8 (second series), stronger effect = lower value 0.999 | locus YEL061C, strain CIN8, stronger effect = lower value 0.982 | locus YER015W, strain faa2, stronger effect = lower value 0.986 | locus YER016W, strain bim1, stronger effect = lower value 1 | locus YER110C, stronger effect = lower value 0.969 | locus YER111C, strain swi4, stronger effect = lower value 1.01 | locus YER155C, strain BEM2 (second series), stronger effect = lower value 1.01 | locus YER155C, strain BEM2, stronger effect = lower value 1 | locus YER167W, strain BCK2, stronger effect = lower value 1 | locus YFR010W, strain ubp6, stronger effect = lower value 1.01 | locus YGL078C, strain dbp3, stronger effect = lower value 0.971 | locus YGL086W, strain mad1, stronger effect = lower value 0.99 | locus YGL167C, strain pmr1, stronger effect = lower value 0.986 | locus YGL173C, strain kem1, stronger effect = lower value 0.99 | locus YGL227W, strain vid30, stronger effect = lower value 1 | locus YGL240W, strain doc1, stronger effect = lower value 1 | locus YGL248W, strain PDE1, stronger effect = lower value 0.972 | locus YGL253W, strain hxk2, stronger effect = lower value 1.01 | locus YGR078C, strain PAC10, stronger effect = lower value 0.965 | locus YGR135W, strain pre9, stronger effect = lower value 0.959 | locus YGR229C, strain SMI1, stronger effect = lower value 0.974 | locus YGR252W, strain gcn5, stronger effect = lower value 1 | locus YHR013C, strain ard1, stronger effect = lower value 0.962 | locus YHR027C, strain rpn1, stronger effect = lower value 0.992 | locus YHR030C, strain SLT2, stronger effect = lower value 1 and 1.03 | locus YHR079C, strain IRE1 (second series), stronger effect = lower value 0.987 | locus YHR079C, strain IRE1, stronger effect = lower value 1.03 | locus YHR094C, strain hxt1, stronger effect = lower value 0.978 | locus YHR129C, strain ARP1, stronger effect = lower value 0.996 | locus YHR142W, strain chs7, stronger effect = lower value 0.999 | locus YHR200W, strain rpn10, stronger effect = lower value 0.975 | locus YIL066C, strain RNR3, stronger effect = lower value 0.972 | locus YIL073C, strain SPO22, stronger effect = lower value 1.03 | locus YIL125W, strain kgd1, stronger effect = lower value 0.968 | locus YIR030C, strain dcg1, stronger effect = lower value 0.989 | locus YJL092W, strain hpr5, stronger effect = lower value 0.997 | locus YJL095W, strain BCK1 (second series), stronger effect = lower value 1 | locus YJL095W, strain BCK1, stronger effect = lower value 0.963 and 1.03 | locus YJL115W, strain asf1, stronger effect = lower value 1.01 | locus YJL129C, strain trk1, stronger effect = lower value 0.977 | locus YJL134W, strain LCB3, stronger effect = lower value 0.989 | locus YJL154C, strain vps35, stronger effect = lower value 0.988 | locus YJL164C, strain tpk1, stronger effect = lower value 0.997 | locus YJL166W, strain qcr8, stronger effect = lower value 1 | locus YJL168C, strain set2, stronger effect = lower value 0.982 | locus YJL187C, strain SWE1 (second series), stronger effect = lower value 0.958 | locus YJR043C, strain POL32, stronger effect = lower value 1.03 | locus YJR066W, strain TOR1, stronger effect = lower value 0.97
